# Measurements: ChEMBL document CHEMBL4513216, “Probing the Open Global Health Chemical Diversity Library for Multistage-Active Starting Points for Next-Generation Antimalarials” (ACS Infect Dis, 2020)
# The campaign covered roughly 65,000 compounds. About 2,100 (3.2%) showed an effect of 50% or more. The median lay at about -52%. The sample holds strong results, similar compounds and a random draw of the others, so the mix is not that of the screen.
# System: Plasmodium falciparum
# Experiment: Screen against P. falciparum Asexual Blood Stage (ABS), at 5uM
# Assay type: functional, Dd2
# Settings: tested at 5 uM
row,Compound,INHIBITION [%]
1,O=C(CCN1CCOC(C(F)(F)F)C1)NCc1cccc(Cl)c1 (centres undefined),-53.515
2,Cc1n[nH]cc1CNC(=O)Nc1cccc(OCC(F)(F)F)c1,-31.6
3,N#CC(NC(=O)CCCOc1cccnc1)c1ccc(F)cc1F (centres undefined),-69.7
4,CC(C)N(Cc1ccc(C(=O)O)o1)C(C)C,-21.6
5,O=C(NCCCN1CCCCCC1=O)c1n[nH]c(=O)c2ccccc12,-16.5
6,c1cc(-c2ccc3c(c2)CCC32CCN(c3nncs3)CC2)co1,3.66
7,O=C(Nc1nccs1)NC1CCN(Cc2ccccn2)CC1,63.7
8,Cn1cc(N2CC3(CCN(CC4CC4)CC3)OCC2=O)cn1,-53.1
9,CC1CN(Cc2cccc(C#N)c2)CCN1c1ccc2nncn2n1 (centres undefined),50.9
10,CO[C@H]1CN(C(C)C)C[C@@H]1NC(=O)c1cc(COc2ccccc2)[nH]n1,57.2
11,O=C(C[C@@H]1COC[C@H]2CN(Cc3ccncc3)C[C@@H]12)N1CCOCC1,-108
12,Cc1nc(C)c(C(=O)NCCn2nc3ccccn3c2=O)s1,-42
13,Cc1oc(C)c(C(=O)NCc2ccccc2CN(C)C)c1C,57.3
14,Cc1nc(COC[C@H]2CCC[C@]23CN(C2CCOC2)CCO3)cs1 (some centres undefined),-51.5
15,CCn1nc2c(cc1=O)CN(Cc1nc(-c3cccs3)no1)CC2,20.5
16,CC(C)Cc1cc(CN2C[C@@H]3CC[C@H]2CN(Cc2cscn2)C3)n[nH]1,66.6
17,CC(CNC(=O)c1cc(Cl)ccc1F)N1CCCC1 (centres undefined),12.4
18,CCCn1ccnc1CN1CCC(O)(CN2CCCCC2)C1 (centres undefined),18.6
19,CC(C)Oc1ncnc2c1CCN(Cc1cccs1)CC2,-52.8
20,COc1cc2c(c(OC)c1OC)CCN(CCn1cncn1)CC2,-167
21,Cc1cc(C)c(N(CC(O)CNCc2ccco2)S(C)(=O)=O)c(C)c1 (centres undefined),60.7
22,CCNC(=O)[C@@H]1C[C@@H](N)CN1Cc1ccc2cccc(Cl)c2n1,31.4
23,NCCn1nc(C2CCN(Cc3ccc(Cl)c(Cl)c3)C2)c2nccnc21 (centres undefined),63.5
24,CCn1nc(C)c2nc(C(C)C)nc(NCCc3ccc(O)cc3)c21,-3.69
25,Cc1cccc(C(=O)NC(CN2CCCC2=O)c2ccccc2)n1 (centres undefined),-161
26,COCC1c2nnn(C)c2CCN1C(=O)COc1ccccc1OC (centres undefined),-85.8
27,COCC1c2c(cnn2C)CCN1C(=O)c1cscn1 (centres undefined),-109

row,Compound,INHIBITION [%]
1,Cc1cc(CN2CCC(CNS(=O)(=O)c3ccccc3Cl)CC2)c(C)o1,53.6
2,Cc1nccn1CC1CCCN1S(=O)(=O)Cc1cccc(F)c1 (centres undefined),-54
3,CC(C)(C)CC(=O)N1CCC(c2nn(CCN)c3nccnc23)C1 (centres undefined),-94.3
4,COc1cccc(C2CCCN2CCCNS(C)(=O)=O)c1 (centres undefined),-0.589
5,Cc1ccc(-c2nnc(CN3CCCC(Cn4cncn4)C3)o2)cc1 (centres undefined),-182
6,CN(C)CC(C)(C)Cn1cnc(-c2ccccc2)c1-c1cccc(O)c1,50.9
7,c1csc(CN2CCOCC3(CCN(C4CCOCC4)C3)C2)c1 (centres undefined),50.4
8,CSC(C)C(=O)N(C)CCCc1cc(-c2ccccc2)no1 (centres undefined),-25.3
9,CCN1CCCC(O)(c2nc(C)c(CCOc3ccc(F)cc3)s2)CC1 (centres undefined),23.9
10,c1ccc(OCC2CC3(CCN(CC4CCOCC4)CC3)CO2)nc1 (centres undefined),-83.4
11,COc1ccccc1C(=O)N1CC(=O)N(C2CCCCC2)CC(O)C1 (centres undefined),-37
12,CCOc1cc(CN(C)CCC(=O)OC)ccc1OC(F)F,-133
13,CCN(C)c1cc(CNC(=O)CNC(=O)CC2CCCCC2)ccn1,-24.9
14,CCNC(=O)C1(Cc2ccc(-c3ccccc3)cc2)CCCNC1 (centres undefined),27.7
15,COc1cccc([C@H]2CN(CCCS(=O)(=O)N(C)C)C[C@@H]2N)c1,-56.8
16,Cc1nc(COC[C@@H]2CCC[C@@]23CNCCO3)cs1,47.5
17,CN(Cc1cn2ccccc2c1C#N)C1CCCN(c2cccnn2)C1 (centres undefined),-92.9
18,CC(O)CN1CCC(CNCc2ccccc2Cl)CC1 (centres undefined),44.5
19,COc1ccc2c(c1)C(=O)NC1(CC2)CCN(Cc2ccccc2)C1 (centres undefined),64.7
20,O=C(C1CC1)N1C[C@H]2CCCN(S(=O)(=O)c3ccc4c(c3)CCC4)[C@H]2C1,-49.4
21,CN(Cc1ccoc1)C(=O)CN1C(=O)OC(C)(C)C1=O,-47.7
22,CCC(CN1CCCCC1)NC(=O)C1(c2ccc(F)cc2)CC1 (centres undefined),70
23,CC(C)CCN1Cc2c(C(=O)N3CCCC3)nn(C)c2C1,-58.9
24,Cc1ccc(N2CC[C@H](OCC3CC3)[C@@H]2Cc2cccnc2)nn1,-79.3
25,CN(CC(=O)NCC1CCCO1)Cc1nc2c(s1)CCCC2 (centres undefined),-39.8
26,CCOc1ccnc(N2CCCN(c3nc(CC)ns3)CC2)n1,-63.7
27,Cc1n[nH]c(C)c1C1COCCN1c1ncnc2sccc12 (centres undefined),-34.7
